For 40 compounds, Potency results are on record in PubChem BioAssay (Tox21).

Inconclusive results are not listed. Where a call stands in place of a potency, no number is given. Activity calls are given as the source filed them. Calls follow the shape of the dose curve; as a rule, active = well fitted cell-killing curve with a large enough effect in the repeat runs; inconclusive = weak or mixed curves, or effect the other way; inactive = flat fitted curve, though single readings scatter.
Potency is read from the fitted curve at half-maximal effect.

The assay is described as follows: Human pregnane X receptor (PXR) small molecule agonists, qHTS cell viability counter screen (AID 1346977). Also: nearly all actives have a fitted effect of over 50% in size. As to conditions: PXR-Luc HepG2 viability, CellTiter-Fluor, 24 h; series mostly up to 92.4 µM. From the text:
U.S. Tox21 Program National Center for Advancing Translational Sciences [NCATS] NIH Chemical Genomics Center [NCGC] U.S. Environmental Protection Agency [EPA] National Institutes of Environmental Health Sciences [NIEHS] National Toxicology Program [NTP] U.S. Food and Drug Administration [FDA] Tox21 Assay Overview: The human pregnane X receptor (hPXR) regulates the expression of several drug metabolizing enzymes and induction of these proteins is a major mechanism for developing drug resistance in cancer. One such key enzyme catalyzing the drug metabolism is cytochrome P450 3A4 (CYP3A4). Changes in CYP3A4 expression affect drug metabolism, thereby reducing the therapeutic efficacy and altering toxicological response to a drug and which finally causes adverse drug interaction. To screen Tox21 libraries for compounds that activate hPXR-mediated CYP3A4 gene expression, PXR-Luc HepG2 cells were used. Also cytotoxicity of the compounds was tested in parallel by measuring the cell viability using CellTiter-Fluor assay system in the same wells.
Tox21 Assay Protocol Summary: PXR-Luc HepG2 cells were dispensed at 2,000 per well in 5uL of assay medium containing 5% charcoal-stripped FBS into white solid bottom 1536-well plates (Corning Life Sciences, Corning, NY) using a Multidrop Combi (Thermo Scientific, Waltham, MA) dispenser. The assay plates were incubated at 37 C and 5% CO2 for 5hr, and then 23nL of compounds dissolved in DMSO and positive control were transferred using a Pintool station (Wako, San Diego, CA). The assay plates were incubated at 37C and 5% CO2 for 24hr. For cytotoxicity read, after 23hr incubation at 37C, 1uL CellTiter-Fluor reagent (Promega Corporation, Madison, WI) was added to each well of the assay plates using Flying Reagent Dispenser (FRD, Aurora Discovery, San Diego, CA). After 1hr incubation at 37C and 5% CO2, the fluorescence signal was quantified using a ViewLux plate reader (PerkinElmer, Shelton, CT).
(In general: In qHTS, concentration-response curves come from the screen itself.)
Turning to `CC(C)COCC(CN(Cc1ccccc1)c1ccccc1)N1CCCC1` (stereo not given), the Potency was 29.8 µM (active).
For `O=C1C(=O)c2ccccc2C(O)=C1C1CCC(c2ccc(Cl)cc2)CC1` (stereo not given) the value was 11.9 µM (active); for `CCC(C)COC(C)=O` (stereo not given), “inactive”.
In the case of `CC(=O)Oc1ccc([N+](=O)[O-])cc1CCl` it was 48.6 µM (active); in that of `Cc1[nH]cnc1CN1CCc2c(c3ccccc3n2C)C1=O`, “inactive”; in that of `COc1cc(C(=O)NC2CCN(C)CC2)ccc1Nc1ncc2c(n1)N(C1CCCC1)CC(F)(F)C(=O)N2C`, 8.88 µM (active).
In the case of `CC1CC(C)C(=O)C1=O` (stereo not given) it was “inactive”.
Consider `O=c1[nH]c2ccc(Cl)cc2o1`, for which the Potency entry is “inactive”.
In the case of `CCOC(=O)c1ccc(I)cc1` it was “inactive”.
For `CC[N+](CC)(CCNC(=O)C(=O)NCC[N+](CC)(CC)Cc1ccccc1Cl)Cc1ccccc1Cl` the value was “inactive”; for `CCOC(=O)[C@H](CCc1ccccc1)N[C@@H](C)C(=O)N(CC(=O)O)C1Cc2ccccc2C1`, “inactive”.
For `CC1(C)S[C@@H]2[C@H](NC(=O)C(c3ccccc3)S(=O)(=O)O)C(=O)N2[C@H]1C(=O)O` (stereo not given in full) the value was “inactive”.
As to `Oc1cc2c(cc1O)[C@H]1c3ccc(O)c(O)c3OC[C@@]1(O)C2`, the Potency is 27.6 µM (active).
For `COc1ccc(OC(=O)N(CC(=O)O)Cc2ccc(OCCc3nc(-c4ccccc4)oc3C)cc2)cc1` the value was “inactive”.
For `Cc1ccco1` the value was “inactive”; for `CCC=CC#N`, “inactive”.
For the compound `C=CC(=O)OCC1CC2CC1C1CCC(COC(=O)C=C)C21` (stereo not given), the Potency result was “inactive”.
For `CC(=O)Nc1cc(S(=O)(=O)O)cc2cc(S(=O)(=O)O)c(N=Nc3ccccc3)c(O)c12` the value was 21.7 µM (active).
For `CCOC(=O)c1ccc(O)c(O)c1` the value was “inactive”.
For `CCC(=O)OC` the value was “inactive”; for `O=C(O)CCc1nc(-c2ccccc2)c(-c2ccccc2)o1`, “inactive”; for `O=C1CCCCCCCCCCOCCCCO1`, “inactive”.
As to `NC(=O)c1ccncc1`, the Potency result is “inactive”.
Regarding `O=C(/C=C/c1ccccc1)OCCc1ccccc1`, the Potency result is “inactive”.
On to `C=C(C)C(=O)OCCOCCOC(=O)C(=C)C`, for which the Potency result was “inactive”.
Consider `O=C(OC(=O)c1ccccc1)c1ccccc1`, for which the Potency entry was “inactive”.
On to `CC1=C(Br)C(=O)C(Br)=C/C1=C(/c1ccccc1S(=O)(=O)O)c1cc(Br)c(O)c(Br)c1C`, for which the Potency was 20.8 µM (active).
On to `CCCCCCCCCCC(=O)O`, for which the Potency entry was “inactive”.
For `CC(C)=CCC/C(C)=C/CC/C(C)=C/CCC(=O)OC/C=C(\C)CCC=C(C)C` the value was “inactive”; for `CN1C(=O)OC(C)(C)C1=O`, “inactive”; for `CC(C)=CCC1C(=O)N(c2ccccc2)N(c2ccccc2)C1=O`, “inactive”.
In the case of `C[C@]1(Cn2ccnn2)[C@H](C(=O)O)N2C(=O)C[C@H]2S1(=O)=O`, the Potency result was “inactive”.
For `COc1cc(C(=O)NCCCCCC(=O)O)cc(OC)c1OC` the value was “inactive”; for `O=[N+]([O-])c1ccc(O/N=C/c2cc(Br)c(O)c(Br)c2)c([N+](=O)[O-])c1`, 30.5 µM (active).
With `C=C1c2cccc(O)c2C(O)=C2C(=O)[C@]3(O)C(O)=C(C(N)=O)C(=O)[C@@H](N(C)C)[C@@H]3[C@@H](O)[C@H]12`, the Potency entry is “inactive”.
In the case of `CCCCCCCCC(CCCCCC)C(=O)O` (stereo not given) it was “inactive”; in that of `CCCCCC[C@@H](O)C/C=C\CCCCCCCC(=O)O`, “inactive”.
For `C=COCC(C)C` the value was “inactive”.
For `C[C@H]1c2cccc(O)c2C(O)=C2C(=O)[C@]3(O)C(O)=C(C(N)=O)C(=O)[C@@H](N(C)C)[C@@H]3[C@@H](O)[C@@H]21` the value was “inactive”; for `C1COC1`, “inactive”.
